Measurements as given in PubChem BioAssay (EPA / NIEHS).
The source made the active and inactive calls. The calls were made as follows: active = hit-call score of the fitted dose curve at least 0.9, where 1 is the maximum; inactive = score below 0.9.

Assay: IUF_NPC2a_radial_glia_migration_120hr: Leibniz Research Institute for Environmental Medicine (IUF) 120-hour Neural Progenitor Cell Migration Assay for Radial Glia Migration (NPC2a) (AID 2284298)
Experimental: IUF_NPC2-5 is a cell-based, multiplexed assay that uses hNPC, a human primary neural progenitor cells, with measurements taken at 72 or 120 hours after chemical dosing in a 96-well plate. Human neural progenitor cells (hNPC) are generated from human fetal brain cortex at gestational week (GW) 16-19. In the neural progenitor cell migration and differentiation assay (NPC2-5), hNPCs grown as spheres are plated on an extracellular matrix and migrate and differentiate out of the sphere core. The processes radial glia migration, neuronal and oligodendrocyte migration as well as neuronal differentiation, neuronal morphology and oligodendrocyte differentiation are studied using automated phase contrast imaging and automated fluorescence imaging in combination with high content image analysis. In parallel, the cell viability is assessed using an alamar blue viability assay and the cytotoxicity using a lactate dehydrogenase dependent membrane integrity assay.IUF_NPC2a_radial_glia_migration_120hr is one of 12 assay components measured from the IUF_NPC2-5 assay. The migration distance of radial glia at 120 hr is assessed in um from the edge of the sphere core to the edge of the migration area based on fluorescent images of Hoechst-positive nuclei. With the identification of each nucleus position around the sphere core, migration-related parameters can be calculated. First, a nuclei density distribution is calculated for which an algorithm determines relatively more and less dense nuclei areas. This calculation identifies the sphere core by the densest nuclei area in the image. The algorithm further assumes that nuclei density decreases from the sphere core to the periphery. When the nuclei density hits a pre-defined threshold, the outer boundaries of the migration area are determined and the sphere itself is mapped out in a polynomial bounding box. Derived from this box, the size of the migration area and the migration distance are calculated for each well.Data from the IUF_NPC2a_radial_glia_migration_120hr component was analyzed at the endpoint IUF_NPC2a_ radial_glia_migration_120hr in the positive analysis fitting direction relative to DMSO as the negative control and baseline of activity. Using a type of migration reporter, gain or loss-of-signal activity can be used to understand developmental effects.
Culture protocol: After the cell expansion period the cells are cultured for up to four weeks in which they are passaged every week as described in 3.6. Between one to three days after passaging spheres at a size of 0.3 mm are picked for the test method. For the assessment of neural progenitor cell migration and differentiation, the spheres are plated on poly-D-lysine/laminin coated 96-well flat bottom plates in differentiation medium (N2) to initiate migration and differentiation. Thereby one 0.3 mm big sphere is plated in the middle of a well. The differentiation medium consists of DMEM and Ham's F12 at a ratio of 3 to 1 supplemented with 1% N2 and 1% penicillin and streptomycin. Within 5 days NPCs radially migrate out of the sphere core and differentiate into radial glia cells (nestin positive), neurons (TUBB3 positive), oligodendrocytes (O4 positive) and astrocytes (GFAP positive). Cultivation during the test method is performed at 37C and 5% CO2 at a ph of 7.2-7.6.Exposure: 0.3 mm big hNPC are plated in the already prepared test conditions. Exposure starts at day 0 of differentiation and is continued over five days of differentiation until the experiment is terminated. Cells are fed with fresh medium at day 3 of differentiation. Therefore, half of the test condition solution (e.g. solvent control or compound dilution) is replaced by freshly prepared test condition solution.Test Method: Migration distance and cytotoxicity is determined after 72 hours based on brightfield images of each well. The assay is terminated by the assessment of cell viability and cytotoxicity as well as cell fixation after 120 h. […]

| Compound | outcome | AC50 |
| --- | --- | --- |
| CCCCCC(C)(CC)C(=O)NC (stereo unspecified) | inactive |  |
| CCCCCC=C(C)C(CC)CCO (stereo unspecified) | inactive |  |
| CC(C)O | inactive |  |
| BrC1CC(Br)CC(Br)CC(Br)CC(Br)CC(Br)C1 (stereo unspecified) | inactive |  |
| O=C1CC2(CCCC2)CC(=O)N1CCCCN1CCN(c2ncccn2)CC1 | inactive |  |
| Cc1[nH]n(C)c(=O)c1C(=O)c1ccc(C(F)(F)F)cc1S(C)(=O)=O | inactive |  |
| CC(C)c1nn(C(=O)NC(C)(C)C)c(=O)n1N | inactive |  |
| CC(=O)OC/N=[N+](\C)[O-] | inactive |  |
| C[C@@H]1CC[C@@H](C(C)(C)O)[C@H](O)C1 | inactive |  |
| CN(C)CCCn1cc(C2=C(c3c[nH]c4ccccc34)C(=O)NC2=O)c2ccccc21 |  | 5.37 µM (active) |
| F | inactive |  |
| CC(CNC(=S)[S-])NC(=S)[S-].[Zn+2] (stereo unspecified) |  | 12.5 µM (active) |
| CC(=O)N[C@@H](CC(=O)O)C(=O)O | inactive |  |
| CCCCOCCOP(=O)(O)OCCOCCCC | inactive |  |
| CCc1ccccc1 | inactive |  |
| C[C@@H]1CCO[C@H]2Cn3cc(C(=O)NCc4ccc(F)cc4F)c(=O)c(O)c3C(=O)N12 | inactive |  |
